# The list is not random: actives were taken first. Their share in the collection is about 2.7%.
# PP5 inh: blocks human protein phosphatase 5 activity; actives 0.18% (n = 320,000); inhibition, % at 6.7 µM; purified PP5c, OMFP substrate fluorescence; P53041; AID 1987;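 active means inhibition above the campaign's mean inhibition across all tested compounds plus 3 SD, cut at about 9.5% in these data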;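 further: 0% = DMSO only and 100% = 100 µM cantharidin control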
# DNA FID counter: fluorescent intercalator displacement, NS3 helicase counter-screen; actives 0.17% (n = 290,000); AID 1845; inhibition, % at 7.9 µM; DNA fluorescent intercalator displacement, fluorescence; in the data active means inhibition above about 37%;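 further: 0% = vehicle and 100% = reference compound; higher means more ethidium bromide displaced from hairpin DNA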
# PP1 counter: blocks human PP1-alpha phosphatase, a PP5 counter-screen; P62136; purified PP1alpha, OMFP fluorescence; inhibition, % at 6.7 µM; actives 0.9% (n = 320,000); AID 2235;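 active means inhibition above the mean inhibition of all tested compounds plus 3 SD, computed separately for each screening campaign, cut at about 15% in these data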
# Target sequence (P62136 whole entry, looked up): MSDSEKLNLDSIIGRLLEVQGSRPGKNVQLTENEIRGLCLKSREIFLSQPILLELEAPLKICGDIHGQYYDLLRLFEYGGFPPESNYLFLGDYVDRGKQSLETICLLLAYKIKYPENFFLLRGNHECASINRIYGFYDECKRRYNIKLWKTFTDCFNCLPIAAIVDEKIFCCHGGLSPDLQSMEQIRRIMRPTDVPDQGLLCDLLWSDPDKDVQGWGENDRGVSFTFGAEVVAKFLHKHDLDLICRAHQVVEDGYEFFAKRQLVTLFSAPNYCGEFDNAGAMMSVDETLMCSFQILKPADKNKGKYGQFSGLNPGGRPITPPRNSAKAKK
# PREPL inh: inhibitors of human prolyl oligopeptidase-like enzyme PREPL. recombinant PREPL, fluorescence polarization activity-based probe. Q4J6C6. actives 0.68% (n = 320,000). inhibition, % at 5.96 µM; in the data active means inhibition above about 43%;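 further: 0% = enzyme with DMSO and 100% = wells lacking enzyme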
# ANO1 block: blocks the mouse calcium-activated chloride channel TMEM16A. normalized B-score (activity score, 25-100; higher = stronger inhibition) at 10 µM. HEK293 TMEM16A/YFP iodide influx fluorescence, ionomycin. AID 588511. actives 1.2% (n = 310,000). Q8BHY3;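 active means ratio plate-corrected score three or more library SD toward inhibition, starting fluorescence score within five deviations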;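 further: score derived from kinetic fluorescence span divided by baseline fluorescence per well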
# TMEM16A act: activates or potentiates the mouse TMEM16A chloride channel | Q8BHY3 | HEK293 TMEM16A/YFP-H148Q/I152L, iodide quench fluorescence; active compounds read low | B-score at 10 µM | actives 0.3% (n = 340,000) | AID 623877;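 active means fluorescence-ratio B-score plate-corrected deviation score at least 3 library SD below zero, with starting fluorescence score within 5 deviations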;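 further: channel opened by trigger with iodide after compound preincubation; score built on the fluorescence ratio of max minus min over baseline; more negative score means more quench and so TMEM16A activation or potentiation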
# PP1 inh confirm: human PP1 phosphatase inhibition, confirmation; shares compounds with PP1 counter; purified PP1alpha, OMFP substrate fluorescence; inhibition, % at 6.7 µM; actives 52% (n = 1,900); AID 2358;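 active means mean PP1 inhibition above a set limit taken from the earlier primary screen, cut at about 15% in these data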
# PP5 inh counter: counter-screen for PP1 inhibitors: human PP5 phosphatase inhibition. purified PP5c, OMFP fluorescence. actives 4% (n = 1,900). shares compounds with PP1 counter. inhibition, % at 6.7 µM;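 active means mean PP5 inhibition over triplicate wells above about 9.5% taken from the earlier PP1 screen, limit read from the data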
# * marks the source's active call; other numbers are inactive results; i = inactive; / = no result shown.
SMILES,PP5 inh,DNA FID counter,PP1 counter,PREPL inh,ANO1 block,TMEM16A act,PP1 inh confirm,PP5 inh counter
Cc1cc(C)n2nc(SCc3nnc(-c4ccccc4Br)o3)nc2n1,1.7,-13.9,-4.9,9.4,i,i,/,/
COc1cccc(C2c3cc4c(cc3OC(C)(N3CCCC3)C2C)OCO4)c1O (stereo not drawn),/,/,/,/,/,i,/,/
COc1cccc(-c2cc(N)nn2C(=O)Nc2ccc(Cl)cc2)c1,3.1,-3.8,23.1*,-3.4,i,i,16.5*,7.2
Cc1cccc(Cl)c1NC(=O)N1CCCN(c2ncccc2[N+](=O)[O-])CC1,-0.1,-10.9,-2.1,-7.3,i,i,/,/
Cc1ccccc1NS(=O)(=O)c1nnc(NC(=O)C(C)C)s1,0.3,-3.1,-2.2,16.4,i,i,/,/
COc1ccc([C@@H]2CC=C(C(=O)O)[C@H](c3ccc(F)cc3)N2S(=O)(=O)c2ccc(C)cc2)cc1OC,2.9,/,-7.2,2.2,i,i,/,/
CCOC(=O)C1CCN(C(=O)COC(=O)C2CCN(S(=O)(=O)c3ccc(C)c(C)c3)CC2)CC1,0.6,/,-5.2,-1.3,i,i,/,/
CC(=O)N1N=C(c2ccc3nccnc3c2)CC1c1ccccc1 (stereo not drawn),1.0,-18.1,-1.2,-6.6,i,i,/,/
Cc1ccc2nc(NNC(=O)c3ccc(S(=O)(=O)N4CCc5ccccc5C4)cc3)sc2c1,1.1,-17.8,28.6*,3.6,i,i,25.0*,1.7
COc1ccc(CNC(=O)[C@@H]2CC=C[C@@H]3CCN(Cc4ccc(Cl)c(Cl)c4)C(=O)[C@@H]32)cc1,1.3,/,3.0,-28.0,i,i,/,/
Cc1ccc(S(=O)(=O)N2[C@@H](c3ccc(Cl)cc3)C(C(=O)O)=CC[C@H]2c2ccc(Cl)cc2)cc1,5.2,/,21.5*,3.2,100*,i,12.1,0.2
COc1ccc(/C=C/C(=O)NC(=S)Nc2ccc(S(=O)(=O)N=C(N)N)cc2)cc1OC,0.7,-10.2,19.7*,5.3,i,i,23.1*,-1.7
CC(=O)Nc1ccc(S(=O)(=O)N(C)CC(=O)N/N=C/c2ccncc2)cc1,3.0,-2.1,-5.2,17.5,i,i,/,/
O=C(Nc1nc(-c2ccccn2)cs1)c1ccc(-c2ccccc2F)o1,3.2,/,19.5*,12.4,/,i,30.5*,12.2*
CCn1c2ccccc2c2cc(NC(=O)C(=O)N3CCOCC3)ccc21,3.2,-15.3,-4.6,7.1,i,i,/,/
O=C(O)c1cc(-c2ccc(Cl)cc2)n(-c2ccc(Cl)cc2)n1,-1.1,-48.7,43.2*,12.3,i,i,45.2*,-3.1
Cc1ccccc1OCC(=O)NCCCNC(=O)c1ccccn1,1.7,-16.0,-3.2,-4.5,i,i,/,/
O=C(/C=C/c1ccc(Br)cc1)c1ccc(NC(=O)c2ccco2)cc1,0.8,-0.4,22.3*,-15.3,i,i,22.1*,1.4
CC(=O)Nc1cccc(NC(=O)CSc2ncc(C(=O)Nc3ccc(F)cc3)c(=O)n2C)c1,0.8,/,33.6*,-30.9,i,i,1.9,1.9
Cc1cc(C)c2nc(NNC(=O)c3ccc(S(=O)(=O)N4CCCC(C)C4)cc3)sc2c1 (stereo not drawn),4.2,-20.5,21.1*,-1.9,i,i,24.4*,3.3
Cc1cc(C)n2nc(C(=O)N/N=C/c3cccc(Cl)c3)nc2n1,0.1,-17.6,17.8*,12.4,i,i,0.2,-2.0
Cc1ccc(CSCC2Nc3ccc(C(=O)N4CCN(c5cccc(C)c5)C(C)C4)cc3NC2=O)cc1 (stereo not drawn),0.9,-34.2,18.7*,28.4,i,/,29.1*,-5.7
CCCOc1ccc(/C(O)=C2\C(=O)C(=O)N(c3ccccn3)C2c2ccccc2F)cc1C (stereo not drawn),0.7,-37.9,23.6*,9.0,i,i,26.3*,0.2
CCOc1ccc(NCc2nnc(SCC(=O)Nc3nc(-c4ccccc4)cs3)n2-c2ccccc2)cc1,2.3,-2.7,28.0*,1.8,i,i,14.9,-2.8
Cc1sc2ncn(CC(=O)NCCCN3CC(C)CC(C)C3)c(=O)c2c1S(=O)(=O)N1CC(C)CC(C)C1 (stereo not drawn),-0.1,4.1,-4.7,3.6,i,i,/,/
SMILES,PP5 inh,DNA FID counter,PP1 counter,PREPL inh,ANO1 block,TMEM16A act,PP1 inh confirm,PP5 inh counter
Brc1ccc(-c2noc(COc3ccc4c(c3)CCC4)n2)o1,0.1,-0.7,-3.4,-6.6,i,i,/,/
O=C(Nc1ccccn1)c1cc2cc([N+](=O)[O-])ccc2s1,-2.1,5.2,20.7*,12.7,i,i,18.5*,-4.3
O=C(/C=C/c1ccc(F)cc1)NC(=S)NNC(=O)[C@H]1C[C@@H]1c1ccccc1,3.1,-32.9,18.4*,-9.9,i,i,7.3,-2.5
O=C(O)C1Nc2c(Cl)cc(Cl)cc2C2C=CCC12 (stereo not drawn),0.4,-7.0,23.7*,11.0,i,i,4.1,-1.6
CC1(C)CC2CC(C)(CN2S(=O)(=O)c2ccc(C(=O)Nc3cccc(S(=O)(=O)N4CCOCC4)c3)cc2)C1 (stereo not drawn),4.2,-22.0,6.5,-14.6,i,i,/,/
COc1ccc(C(=O)O)cc1S(=O)(=O)Nc1ccc2cn[nH]c2c1,/,/,/,-2.3,/,i,/,/
O=C1C(Cc2ccccc2)Nc2ncnc(N3CCc4ccccc4C3)c2N1Cc1ccc(Cl)cc1 (stereo not drawn),3.7,/,24.4*,8.5,i,i,20.1*,5.7
Cc1snnc1C(=O)NC(=S)Nc1ccccc1,-1.1,-6.0,-2.3,2.1,i,i,/,/
O=C(N/N=C/c1ccccn1)c1cc(-c2ccc3ccccc3c2)n[nH]1,4.0,-8.1,27.6*,17.7,i,i,62.4*,5.6
CCOC(=O)c1cc(NC(=O)C2C3CCC(O3)C2C(=O)O)cc(C(=O)OCC)c1 (stereo not drawn),64.8*,-3.0,56.9*,14.6,i,i,12.7,18.6*
Cc1ccc(-n2nc(C(=O)O)nc2-c2ccccc2)cc1,-1.3,-17.8,12.0,3.3,i,i,/,/
COc1ccc(-c2nn(C)c(=O)c3ccccc23)cc1NC(=O)Cn1nc(-c2ccccc2)c2ccccc2c1=O,2.6,-7.2,24.1*,-23.9,i,i,17.5*,-2.4
c1ccc(-c2nccc(-c3ccc(-n4cnc5ccccc54)cc3)n2)cc1,2.8,-2.3,18.1*,-2.9,i,i,24.5*,-0.2
COc1ccc2ccc(C(C)(C(C)=O)C(=O)OC(C)C)cc2c1 (stereo not drawn),-0.2,/,-2.5,2.6,/,i,/,/
COC(=O)C(NS(=O)(=O)c1ccc(N2CCCC2=O)cc1)c1ccccc1 (stereo not drawn),0.2,-16.2,0.7,-5.6,i,i,/,/
Cc1ccc(C(=O)c2oc3ccccc3c2N)cc1,1.9,-9.1,0.1,15.6,i,i,/,/
Cc1cc(C)nc(-n2nc(C)c3c(=O)[nH]c(C(F)(F)F)nc32)n1,2.4,3.9,19.1*,18.2,i,i,-5.7,-5.6
Cc1ccc(S(=O)(=O)n2ccc3c(OCCOCCNCc4ccc(F)cc4)cccc32)cc1,2.7,13.3,18.4*,-16.1,i,i,-0.5,2.3

# Compound activity (PubChem BioAssay)
